# Measured values published in PubChem BioAssay (NCATS).
# Records with an inconclusive call do not appear. Some of the results follow. A call without a number means that no potency is given here. Activity calls are given as the source filed them. Calls follow the shape of the dose curve; as a rule, active = well fitted curve in the direction sought with a large enough effect; inconclusive = small, poorly fitted or top-dose-only effect, or another doubt; inactive = no such curve, though single readings can be large; an effect the other way counts as inactive or inconclusive.
# Legend:
# [1] = qHTS for Inhibitors of the vitamin D receptor (VDR): Hit Validation using a Texas Red Assay (AID 602201); also: potency is read from the fitted curve at half-maximal effect
# Procedure, shortened: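 Fluorescence polarization with 1.5 uM VDR-LBD, LG19078 and 7 nM Texas Red (final). After 2 hours at ambient temperature, read at Ex 595 nm/Em 615 nm.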
# [2] = target: Tumor susceptibility gene 101 protein (Homo sapiens) (UniProt Q99816); assay: qHTS Assay for Iinhibitors of HIV-1 Budding by Blocking the Interaction of PTAP/TSG101: Hit Validation (AID 651600); also: nearly all actives have a fitted effect of over 70% in size; also: potency is read from the fitted curve at half-maximal effect
# Chain of Tumor susceptibility gene 101 protein (Homo sapiens) (Q99816 whole entry, looked up, the tested form may be a part): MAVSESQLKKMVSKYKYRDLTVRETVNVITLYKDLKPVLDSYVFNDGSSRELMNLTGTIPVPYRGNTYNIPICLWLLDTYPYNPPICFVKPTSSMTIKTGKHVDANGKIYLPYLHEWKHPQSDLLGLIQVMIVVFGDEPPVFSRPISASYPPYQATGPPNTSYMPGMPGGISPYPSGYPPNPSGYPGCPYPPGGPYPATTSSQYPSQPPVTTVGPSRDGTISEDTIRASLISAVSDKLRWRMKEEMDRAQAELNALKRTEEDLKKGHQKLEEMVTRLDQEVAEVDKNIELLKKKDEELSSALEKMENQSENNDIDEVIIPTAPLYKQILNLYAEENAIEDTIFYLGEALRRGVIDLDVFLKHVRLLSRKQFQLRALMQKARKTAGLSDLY
# Procedure, shortened: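 Displacement of a FITC-labeled PTAP-motif peptide (50 nM) from the Tsg101 binding domain (10 uM) was monitored by fluorescence polarization after a 20 min room-temperature incubation.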
# [3] = target: Cytochrome P450 2C9 (Homo sapiens) (UniProt P11712); assay: qHTS Assay for Inhibitors and Substrates of Cytochrome P450 2C9 (AID 883); also: potency is read from the fitted curve at half-maximal effect; nearly all actives have a fitted effect of over 60% in size
# Chain of Cytochrome P450 2C9 (Homo sapiens) (P11712 whole entry, looked up): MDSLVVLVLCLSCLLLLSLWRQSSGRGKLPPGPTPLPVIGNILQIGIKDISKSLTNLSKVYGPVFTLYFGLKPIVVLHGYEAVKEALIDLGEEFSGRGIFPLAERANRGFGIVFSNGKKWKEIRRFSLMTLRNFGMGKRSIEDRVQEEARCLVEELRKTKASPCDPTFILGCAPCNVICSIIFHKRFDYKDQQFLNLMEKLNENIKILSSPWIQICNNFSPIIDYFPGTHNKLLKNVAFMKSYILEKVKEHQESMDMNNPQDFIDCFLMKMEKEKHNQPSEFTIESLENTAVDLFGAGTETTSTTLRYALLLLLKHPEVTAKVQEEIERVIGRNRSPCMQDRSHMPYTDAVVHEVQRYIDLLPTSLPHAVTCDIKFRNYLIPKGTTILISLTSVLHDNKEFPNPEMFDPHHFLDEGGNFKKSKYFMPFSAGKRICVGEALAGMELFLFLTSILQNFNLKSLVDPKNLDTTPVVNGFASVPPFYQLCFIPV
# Procedure, shortened: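 Human CYP2C9 (10nM) with Luciferin-H at 100uM (its KM) in 25mM KPO4; compound preincubated 10 min at 37C, then NADPH regeneration for 60 min at 37C. Luciferin read by luminescence after detection reagent; normalized to 57uM sulphaphenazole as full inhibition.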
# [4] = target: Cytochrome P450 3A4 (Homo sapiens) (UniProt P08684); assay: qHTS Assay for Activators of Cytochrome P450 3A4 (AID 885); also: nearly all actives have a fitted effect of over 65% in size
# Chain of Cytochrome P450 3A4 (Homo sapiens) (P08684 whole entry, looked up): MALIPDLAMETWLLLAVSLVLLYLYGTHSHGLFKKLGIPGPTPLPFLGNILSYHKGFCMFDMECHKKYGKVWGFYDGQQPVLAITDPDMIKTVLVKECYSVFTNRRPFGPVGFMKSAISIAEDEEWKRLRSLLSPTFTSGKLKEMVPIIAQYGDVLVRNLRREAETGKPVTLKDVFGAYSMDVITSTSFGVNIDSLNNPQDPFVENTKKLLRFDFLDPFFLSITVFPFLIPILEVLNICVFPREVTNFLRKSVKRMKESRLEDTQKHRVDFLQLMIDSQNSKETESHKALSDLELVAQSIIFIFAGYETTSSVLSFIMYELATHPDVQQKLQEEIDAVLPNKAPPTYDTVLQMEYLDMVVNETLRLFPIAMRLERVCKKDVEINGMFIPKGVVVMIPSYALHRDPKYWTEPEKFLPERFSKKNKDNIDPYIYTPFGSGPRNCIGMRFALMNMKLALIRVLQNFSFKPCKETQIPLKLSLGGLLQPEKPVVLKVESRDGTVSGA
# Procedure, shortened: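 Steps: enzyme/substrate mix dispensed; compound added, 10 min RT; NADPH regeneration solution added, 60 min RT; luciferin detection buffer stops reaction; 20 min later luminescence measured.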
# [5] = target: Cytochrome P450 2C19 (Homo sapiens) (UniProt P33261); assay: qHTS Assay for Inhibitors and Substrates of Cytochrome P450 2C19 (AID 899); also: potency is read from the fitted curve at half-maximal effect; nearly all actives have a fitted effect of over 60% in size
# Chain of Cytochrome P450 2C19 (Homo sapiens) (P33261 whole entry, looked up): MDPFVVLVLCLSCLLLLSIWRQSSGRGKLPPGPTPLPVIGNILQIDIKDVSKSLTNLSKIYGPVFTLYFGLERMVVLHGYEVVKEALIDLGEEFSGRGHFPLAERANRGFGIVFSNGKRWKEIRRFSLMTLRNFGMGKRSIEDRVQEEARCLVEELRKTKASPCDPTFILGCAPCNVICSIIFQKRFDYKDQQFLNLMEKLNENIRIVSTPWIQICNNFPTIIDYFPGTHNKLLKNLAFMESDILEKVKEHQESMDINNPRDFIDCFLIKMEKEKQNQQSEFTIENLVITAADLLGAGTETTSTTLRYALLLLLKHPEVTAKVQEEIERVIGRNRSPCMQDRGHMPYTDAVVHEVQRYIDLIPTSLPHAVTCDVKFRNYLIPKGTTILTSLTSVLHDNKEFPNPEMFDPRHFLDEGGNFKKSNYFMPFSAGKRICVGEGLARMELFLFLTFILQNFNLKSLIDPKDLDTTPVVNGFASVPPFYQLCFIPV
# Procedure, shortened: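 5 nM human CYP2C19 with 10uM Luciferin-H EGE (at KM) in 50mM KPO4, compound preincubated 10 min at 37C, then NADPH regeneration for 60 min at 37C. Luciferin read by luminescence after detection reagent; normalized to 57uM ketoconazole as full inhibition.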
# [6] = qHTS screen for small molecules that inhibit ELG1-dependent DNA repair: Hit Confirmation with MMS Viability (AID 624251); also: nearly all actives have a fitted effect of over 60% in size; also: potency is read from the fitted curve at half-maximal effect
# Procedure, shortened: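 Viability read-out: CellTiter-Glo, 16 h after compound addition. Cell line ELG1-luc HEK293T; DNA-damaging co-treatment MMS, 10 µM final.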
# [7] = target: Luciferin 4-monooxygenase (Photinus pyralis) (UniProt P08659); assay: qHTS screen for small molecules that inhibit ELG1-dependent DNA repair: Hit Confirmation in Biochemical Luciferin Assay (AID 624253); also: potency is read from the fitted curve at half-maximal effect
# Chain of Luciferin 4-monooxygenase (Photinus pyralis) (P08659 whole entry, looked up): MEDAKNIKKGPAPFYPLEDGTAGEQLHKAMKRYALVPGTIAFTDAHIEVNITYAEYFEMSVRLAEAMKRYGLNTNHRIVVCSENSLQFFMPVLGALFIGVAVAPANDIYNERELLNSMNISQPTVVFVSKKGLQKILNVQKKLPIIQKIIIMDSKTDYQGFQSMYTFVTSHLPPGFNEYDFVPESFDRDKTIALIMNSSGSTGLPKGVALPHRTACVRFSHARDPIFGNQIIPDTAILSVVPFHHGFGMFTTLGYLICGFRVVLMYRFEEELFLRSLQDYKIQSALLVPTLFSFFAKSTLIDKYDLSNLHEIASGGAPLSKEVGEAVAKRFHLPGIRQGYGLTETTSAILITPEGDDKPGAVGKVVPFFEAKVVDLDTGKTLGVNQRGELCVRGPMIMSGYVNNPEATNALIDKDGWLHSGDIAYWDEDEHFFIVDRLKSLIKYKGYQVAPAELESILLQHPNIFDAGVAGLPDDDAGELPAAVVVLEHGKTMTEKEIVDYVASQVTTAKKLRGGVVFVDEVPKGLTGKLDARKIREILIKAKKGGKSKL
# Procedure, shortened: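 Compounds are tested directly on isolated Photinus pyralis luciferase, without cells. Enzyme is added to substrate already containing compound, and light output is captured by CCD imaging.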
# [8] = target: Luciferin 4-monooxygenase (Photinus pyralis) (UniProt P08659); assay: Biochemical firefly luciferase enzyme assay for NPC (AID 624030);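 also: purified P. pyralis luciferase at 10 nM with luciferin and ATP substrate; series mostly up to about 59 µM; nearly all actives have a fitted effect of over 70% in size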
# Procedure, shortened: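 Purified P. pyralis luciferase at 10 nM in 50 mM Tris Acetate (final), luminescence read within 5 minutes of enzyme addition to compounds. Activity normalised to PTC124 versus DMSO; concentration-response curves classed by r2, magnitude and activity.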
# [9] = Confirmation and Secondary Assay for Modulators of Hemoglobin Beta Chain Splicing at IVS2 654 locus (AID 910);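 also: HeLa cells stably carrying EGFP split by mutant beta-globin IVS2-654 intron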
# Procedure, shortened: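 HeLa cells stably expressing EGFP interrupted by β-globin IVS2-654 intron, seeded overnight in Opti-MEM/2% FCS, then treated 2 days at 37 °C. Restored splicing read as total peak GFP intensity per well by laser scanning cytometry (488 nm excitation, 500–520 nm emission); 500 nM antisense PNA as control.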
smiles,measurement,setting,value
CC1(C)CC(=O)C(C(C2=C(O)CC(C)(C)CC2=O)c2ccc(O)c([N+](=O)[O-])c2)=C(O)C1,Potency,[1],inactive
CN1C(=O)/C(=N\OC(=O)c2ccccc2Cl)c2ccccc21,Potency,[1],31.6 µM (active)
COc1cc(/C=C2\C(=O)ON=C2c2ccccc2)cc(Br)c1O,Potency,[1],inactive
COc1ccc(OC)c(-c2c3cc(O)c(=O)cc-3oc3cc(O)c(O)cc23)c1,Potency,[1],8.91 µM (active)
same,Potency,[2],32.6 µM (active)
COc1ccc(OC)c2c1C(=O)C(Cl)=C(Cl)C2=O,Potency,[1],7.08 µM (active)
CC1=CC(=O)C(C(C)C)=CC1=NC(=O)c1ccc(C)cc1,Potency,[1],inactive
O=c1[nH]c(/C=C\c2cccc(Cl)c2)nc(O)c1[N+](=O)[O-],Potency,[1],inactive
O=C(O)CN1C(=O)/C(=C\c2cc(Br)ccc2OCc2ccc(Cl)cc2Cl)SC1=S,Potency,[1],inactive
Nc1cc(S(=O)(=O)Nc2ccccc2Cl)ccc1N1CCCCC1,Potency,[1],5.62 µM (active)
COc1ccc(/C=C/C(=O)c2ccc([N+](=O)[O-])o2)cc1OC,Potency,[1],10 µM (active)
CS(=O)(=O)c1ccc(S(=O)CC(=O)Oc2ccc(Cl)cc2)c([N+](=O)[O-])c1 (stereo unspecified),Potency,[1],2.51 µM (active)
CCOc1ccc(C(=O)CC(C(=O)O)N2CCCCC2)cc1 (stereo unspecified),Potency,[1],inactive
CSc1nnc(NC(=O)c2nc(S(=O)(=O)Cc3ccccc3)ncc2Cl)s1,Potency,[1],28.2 µM (active)
Cc1cccc2c1N(Cc1ccccc1OCCC(C)C)C(=O)C2=O,Potency,[1],12.6 µM (active)
COC(=O)[C@@]1(Cc2ccc(OC)cc2)[C@H]2c3cc(C(=O)N4CCCC4)n(CCCNc4ncc(C(F)(F)F)cc4Cl)c3C[C@H]2CN1C(=O)c1ccccc1,Potency,[3],7.94 µM (active)
same,Potency,[4],inactive
same,Potency,[5],3.16 µM (active)
Cc1ccc(C)c(S(=O)(=O)N2CCN(c3ncnc4sccc34)CC2)c1,Potency,[6],2.5 µM (active)
Cc1ccccc1NC(=O)CSc1nc2ccc(Nc3nc(N4CCOCC4)nc(N4CCOCC4)n3)cc2s1,Potency,[6],inactive
same,Potency,[7],inactive
OCCCNc1nccc(-c2cc(Nc3cccc(Cl)c3)ncn2)n1,Potency,[6],2.5 µM (active)
CC1NC(=O)C(N)CNC(=O)C(C2CCN=C(N)N2)NC(=O)/C(=C/NC(N)=O)NC(=O)C(CNC(=O)CC(N)CCCN)NC1=O (stereo unspecified),Potency,[8],inactive
CC(=O)c1c(C)n(-c2ccc(C)cc2)c2ccc(O)cc12,Potency,[6],inactive
Cc1cc2oc(=O)cc(CN3CCN(S(=O)(=O)c4cccs4)CC3)c2cc1C(C)C,Potency,[6],22.3 µM (active)
CC(CSC(=O)c1ccccc1)C(=O)N1CC(Sc2ccccc2)CC1C(=O)O (stereo unspecified),Potency,[8],inactive
COc1ccc(CNc2ncnc3ccccc23)cc1,Potency,[6],2.23 µM (active)
Cc1ccc(N(Cc2ccc(C(=O)Nc3ccccc3C(=O)NCc3ccco3)cc2)S(C)(=O)=O)cc1C,Potency,[6],inactive
C(=N\NC1=Nc2cccc3cccc1c23)/c1ccccc1,Potency,[2],inactive
CN(C)c1ccnc2sc3c(=O)n(Cc4ccccc4)cnc3c12,Potency,[6],inactive
COc1ccc(-c2nn(-c3ccccc3)cc2/C=C\C(=O)N2CCOCC2)cc1[N+](=O)[O-],Potency,[6],inactive
COc1cc2c(cc1OC)-c1cc3ccc4c(c3c[n+]1CC2)OCO4,Potency,[2],13 µM (active)
COc1ccccc1C(=O)Nc1ccc(C)c(S(=O)(=O)N2CCCCC2)c1,Potency,[6],inactive
COc1ccc(CSc2nc(N3CCOCC3)c3c(c2C#N)CC(C)(C)OC3)cc1,Potency,[6],inactive
same,Potency,[7],inactive
O=c1[nH]c2c(s1)C=Nc1ccccc1N2,Potency,[2],9.19 µM (active)
O=C(Nn1c(SCc2ccc([N+](=O)[O-])cc2)nc2ccccc2c1=O)c1ccc(F)cc1,Potency,[7],16.4 µM (active)
Clc1ccc2nc(-c3ccccc3)nc(C(Cl)Cl)c2c1,Potency,[6],3.97 µM (active)
CCc1ccc(N(CC)c2ncnc3nc[nH]c23)cc1,Potency,[6],inactive
Nc1nnc(SCC(=O)Nc2ccc3nc(SCC(=O)Nc4ccccc4)sc3c2)s1,Potency,[6],5.6 µM (active)
COc1ccc(NS(=O)(=O)c2ccc(Oc3c(C#N)cccc3C#N)cc2)cc1,Potency,[6],4.45 µM (active)
CCC(=O)OCC(=O)C1(OC(=O)CC)C(C)CC2C3CCC4=CC(=O)C=CC4(C)C3(Cl)C(O)CC21C (stereo unspecified),Potency,[4],inactive
same,outcome,[9],inactive
same,Potency,[8],inactive
CC(C)(CNC(=O)c1ccc(Cl)c(S(=O)(=O)N2CCc3ccccc3C2)c1)N1CCOCC1,Potency,[6],1.99 µM (active)
CN1CC=C2C(C#N)=C(N)C(C#N)(C#N)C(Cc3ccccc3)C2C1 (stereo unspecified),Potency,[2],inactive
O=C(C1CCCN(S(=O)(=O)c2ccccc2)C1)N1CCN(c2ccc(F)cc2)CC1 (stereo unspecified),Potency,[6],3.97 µM (active)
same,Potency,[7],inactive
Cn1c(=O)c2[nH]c(COc3ccccc3)nc2n(C)c1=O,Potency,[2],inactive
CC12CCC(C(=O)N3CCN(c4ncccn4)CC3)(c3nc4ccccc4nc31)C2(C)C (stereo unspecified),Potency,[6],inactive
CC(=O)N1CCc2cc(Br)cc(S(=O)(=O)CCC(=O)Nc3c(C)n(C)n(-c4ccccc4)c3=O)c21,Potency,[7],inactive
